{"source": "PubChem BioAssay (Tox21)", "note": "Where “and” joins values, the source holds several entries; their conditions need not be identical. Identical values can stand only once. Inconclusive results are not listed. Where a call stands in place of a potency, no number is given. Values without a mark were called inactive. Calls of active or inactive are those of the source. The call rests on the fitted dose curve; in most records, active means well fitted cell-killing curve with a large enough effect in the repeat runs; inconclusive means weak or mixed curves, or effect the other way; inactive means no such curve, though single readings can be large or run the other way. Potency means the concentration at half of the fitted maximal effect.", "data": [{"assay": "qHTS assay to identify small molecule antagonists of the peroxisome proliferator-activated receptor gamma (PPARg) signaling pathway - cell viability counter screen (AID 743194); further: nearly all actives have a fitted effect of over 55% in size", "conditions": "PPARg-bla HEK293H viability, CellTiter-Glo luminescence, 17 h, co-treated with 50 nM rosiglitazone; series mostly up to 62.6 µM", "excerpt": "U.S. Tox21 Program National Center for Advancing Translational Sciences [NCATS] NIH Chemical Genomics Center [NCGC] U.S. Environmental Protection Agency [EPA] National Institutes of Environmental Health Sciences [NIEHS] National Toxicology Program [NTP] U.S. Food and Drug Administration [FDA] Tox21 Assay Overview: The peroxisome proliferator-activated receptors (PPARs) are lipid-activated transcription factors of the nuclear receptor superfamily with three distinct subtypes namely PPAR alpha, PPAR delta (also called PPAR beta) and PPAR gamma (PPARg). All these subtypes heterodimerize with Retinoid X receptor (RXR) and these heterodimers regulate transcription of various genes. PPAR-gamma receptor (glitazone receptor) is involved in the regulation of glucose and lipid metabolism. To identify the compounds that activate PPAR-gamma signaling, GeneBLAzer PPAR gamma UAS-bla HEK293H cell line (Invitrogen, Carlsbad, CA, USA) containing a beta-lactamase reporter gene under the control of an Upstream Activator Sequence (UAS) was used to screen the Tox21 compound library. The cytotoxicity of the Tox21 compound library against the PPARg-bla cell line was tested in parallel by measuring the cell viability using CellTiter-Glo assay in the same wells.\nTox21 Assay Protocol Summary: PPARg-bla cells were dispensed at 3000 cells/5uL/well in 1536-well black wall/clear bottom plates using a Multidrop Combi (Thermo Fisher Scientific, Waltham, MA) dispenser. After the assay plates were incubated at 37 C and 5% CO2 for 5 h, 23 nL of compounds dissolved in DMSO, positive controls or DMSO only was transferred to the assay plate by a Pintool station (Kalypsys, San Diego, CA), followed by addition of 1ul Rosiglitazone (50 nM, final concentration in the wells). The assay plates were incubated at 37 C for 17 h, and then 1 uL of LiveBLAzerTM B/G FRET substrate was added using a Bioraptr Flying Reagent Dispenser (FRD) workstation (Beckman Coulter, Indianapolis, IN, USA). The assay plates were incubated at room temperature for 1 h and fluorescence intensity was measured by an Envision plate reader (PerkinElmer, Shelton, CT). For cell viability readout that measures cytotoxicity, 4 ul/well of CellTiter-Glo reagent was added into the assay plates using a Flying Reagent Dispenser. After 30 min incubation at room temperature, the luminescence intensity in the plates was measured using a ViewLux plate reader (PerkinElmer).", "values": [{"smiles": "CC[N+](CC)(CC)CCOC(=O)C(C1CCCC1)C1CCCC1", "Potency": "inactive"}, {"smiles": "Nc1ccc(NCCO)c([N+](=O)[O-])c1", "Potency": "inactive"}, {"smiles": "O=C(Nc1ccc2c(O)c(N=Nc3ccc(N=Nc4ccc(S(=O)(=O)O)cc4)cc3)c(S(=O)(=O)O)cc2c1)c1ccccc1", "Potency": "inactive"}, {"smiles": "CC1(C)CC(O)CC(C)(C)N1", "Potency": "inactive"}, {"smiles": "FC(F)(F)c1cccc(Cl)c1", "Potency": "inactive"}, {"smiles": "CC(C)OC(=O)C(O)(CC(=O)O)CC(=O)O", "Potency": "inactive"}, {"smiles": "c1ccc(SSc2ccccc2)cc1", "Potency": "inactive"}, {"smiles": "Clc1sc(Cl)c(Cl)c1Cl", "Potency": "inactive"}, {"smiles": "CC(CO)Oc1ccccc1", "note": "(stereo not given)", "Potency": "inactive"}, {"smiles": "CC[C@H](C)COC(=O)/C=C/c1ccc(N=Cc2ccc(OC)cc2)cc1", "Potency": "inactive"}, {"smiles": "CCCCCCOC(=O)C(C)CC", "note": "(stereo not given)", "Potency": "inactive"}, {"smiles": "CCC(C)[O-].CCC(C)[O-].CCOC(=O)/C=C(/C)[O-].[Al+3]", "Potency": "inactive"}, {"smiles": "O=C(O)c1cc(=O)c2ccccc2o1", "Potency": "inactive"}, {"smiles": "O=C(/C=C/c1ccccc1)OC/C=C/c1ccccc1", "Potency": "inactive"}, {"smiles": "C[Si](Cl)(c1ccccc1)c1ccccc1", "Potency": "inactive"}, {"smiles": "O=c1oc2cc(O)ccc2c2oc3cc(O)ccc3c12", "Potency": "inactive"}, {"smiles": "Cc1c(C)c2c(c(C)c1OC(=O)c1cccnc1)CC[C@@](C)(CCC[C@H](C)CCC[C@H](C)CCCC(C)C)O2", "Potency": "inactive"}, {"smiles": "CC(=O)OCC=C(C)C", "Potency": "inactive"}, {"smiles": "CCn1c2ccccc2c2cc([N+](=O)[O-])ccc21", "Potency": "inactive"}, {"smiles": "O=C(O)Cc1ccc2c(c1)C(=O)c1ccccc1CO2", "Potency": "inactive"}, {"smiles": "Nc1nc2c(ncn2COCCO)c(=O)[nH]1", "Potency": "inactive"}, {"smiles": "CN1CCCCC1CCN1c2ccccc2Sc2ccc(S(C)=O)cc21", "note": "(stereo not given)", "Potency": "inactive"}, {"smiles": "CC(C)(C)CC(C)(C)c1ccc(Nc2ccc(C(C)(C)CC(C)(C)C)cc2)cc1", "activity change, negative = cytotoxicity": "-4.03% [at 5.95 µM]"}, {"smiles": "C=Cc1cccc(C)c1", "Potency": "inactive"}, {"smiles": "CN(C)c1ccc(C(=C2C=CC(=[N+](C)C)C=C2)c2ccc(N(C)C)cc2)cc1", "Potency": "1.94 µM (active) and 1.95 µM (active) and 5.96 µM (active)"}, {"smiles": "CCCCCc1ccc(Cl)cc1", "Potency": "inactive"}, {"smiles": "CCCCNS(=O)(=O)c1ccc(C)cc1", "Potency": "inactive"}, {"smiles": "O=C(O)O", "activity change, negative = cytotoxicity": "0.913% [at 5.95 µM]"}, {"smiles": "Cc1cc(C(C#N)c2ccc(Cl)cc2)c(Cl)cc1NC(=O)c1cc(I)cc(I)c1O", "note": "(stereo not given)", "Potency": "3.76 µM (active)"}, {"smiles": "CCc1cccc(CC)c1NC(=O)CN(CC(=O)O)CC(=O)O", "Potency": "inactive"}, {"smiles": "C/C=C/C=C/COC(=O)C(C)C", "Potency": "inactive"}, {"smiles": "C=CC(=O)Nc1cc2c(Nc3ccc(F)c(Cl)c3)ncnc2cc1OCCCN1CCOCC1", "Potency": "29.8 µM (active)"}, {"smiles": "Cl[Si](Cl)(c1ccccc1)c1ccccc1", "Potency": "inactive"}, {"smiles": "Cc1cc(C)c(/C=C2\\C(=O)Nc3ccccc32)[nH]1", "Potency": "inactive"}, {"smiles": "CC(C)=CCC1=C(O)c2ccccc2C(=O)C1=O", "Potency": "inactive"}, {"smiles": "CCN(CCN)c1cccc(C)c1", "Potency": "inactive"}, {"smiles": "CCCCOC(=O)CC", "Potency": "inactive"}, {"smiles": "OC/C=C/CO", "Potency": "inactive"}, {"smiles": "Cc1cc(-c2ccc(N=Nc3cc(S(=O)(=O)O)c4ccccc4c3N)c(C)c2)ccc1N=Nc1cc(S(=O)(=O)O)c2ccccc2c1N", "Potency": "inactive"}, {"smiles": "CC(C(=O)O)c1ccc2c(c1)[nH]c1ccc(Cl)cc12", "note": "(stereo not given)", "Potency": "inactive"}]}]}
